Assay results reported in the supplement of paper PMC3724861.
This excerpt belongs to a sample that is enriched for hits. The true hit rate is not given. Unmarked numbers belong to inactive results.

The sequences below were run on T1, Caupolican (Caup) homeodomain DNA-binding domain (assay: PBM E-score (8-mer, recovered from the published 9-mer minima) (E-score (dimensionless, -0.5 to 0.5)); Drosophila protein; higher = stronger relative binding preference, active = 0.31 or more).
T1 sequence: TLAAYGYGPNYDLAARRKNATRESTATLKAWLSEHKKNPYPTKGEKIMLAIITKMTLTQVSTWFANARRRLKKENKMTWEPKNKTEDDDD
Protocol: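 Protein binding microarray (PBM): in vitro transcribed/translated Caupolican (Caup) homeodomain DNA-binding domain (residues 214-303) applied at 100 nM to a universal 8-mer PBM array (Agilent AMADID 015681). The 8-mer enrichment score (E-score, range -0.5 to 0.5) was computed, and each 9-mer score is the minimum E-score of its two constituent 8-mers. The E-score is the same for a 9-mer and its reverse complement; 0.31 is the stated binding threshold.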
With CATAACAA the “PBM E-score” value was 0.308.
For TCATGTCA, the “PBM E-score” value was 0.391 (active).
With ACATGTAG the “PBM E-score” value was 0.476 (active).
For AAGTTATG, the “PBM E-score” value was 0.185.
In the case of GAGATGTA, the “PBM E-score” value is reported as 0.329 (active).
CTTTGTAC was tested, and the “PBM E-score” value was 0.229.
For GCAAGTAA, the “PBM E-score” value was 0.173.
For GCCTGGCC, the “PBM E-score” value was -0.292.
In the case of AGCCCGAG, the “PBM E-score” value is reported as -0.187.
With TAACTAAA the “PBM E-score” value was 0.109.
With ATCGGTAC the “PBM E-score” value was 0.0373.
For AATATACC, the “PBM E-score” value was 0.13.
AAAATTTC was tested, and the “PBM E-score” value was -0.0281.
With AAAAGCAT the “PBM E-score” value was 0.1.
For GTAGGCAC, the “PBM E-score” value was -0.096.
With CACACGTA the “PBM E-score” value was 0.142.
With CATACATA the “PBM E-score” value was 0.286.
For AATGTCAC, the “PBM E-score” value was 0.303.
With CTGTACAC the “PBM E-score” value was 0.284.
For ATTCAGTG, the “PBM E-score” value was 0.034.
GACCTCAA was tested, and the “PBM E-score” value was 0.0301.
ATGTAATA was tested, and the “PBM E-score” value was 0.383 (active).
For TACACGTA, the “PBM E-score” value was 0.361 (active).
With ATCGTGTC the “PBM E-score” value was 0.336 (active).
CGTACATA was tested, and the “PBM E-score” value was 0.336 (active).
With AAACACGC the “PBM E-score” value was 0.248.
AAAACATC was tested, and the “PBM E-score” value was 0.305.
With CCGTGTTC the “PBM E-score” value was ≥ 0.382 (active).
In the case of ATCATCCG, the “PBM E-score” value is reported as 0.0593.
With ACTGTTAA the “PBM E-score” value was 0.0659.
In the case of CGTTTTAC, the “PBM E-score” value is reported as 0.0444.
For ACTTTTCG, the “PBM E-score” value was 0.0288.
With ATGCGAAA the “PBM E-score” value was 0.0128.
In the case of ACATCAAG, the “PBM E-score” value is reported as 0.227.
With CTCTAAAG the “PBM E-score” value was -0.0918.
For GCGTGTCA, the “PBM E-score” value was 0.284.
In the case of CCCAGGCA, the “PBM E-score” value is reported as -0.162.
With CGGGACAA the “PBM E-score” value was 0.0647.
In the case of CGAACACA, the “PBM E-score” value is reported as 0.167.
In the case of ATGGACGG, the “PBM E-score” value is reported as -0.0288.
For AGACAACT, the “PBM E-score” value was 0.191.
For AGCATGGG, the “PBM E-score” value was -0.0663.
With AAGAACAG the “PBM E-score” value was 0.172.
GTTAGTGA was tested, and the “PBM E-score” value was 0.152.
In the case of AGCGTTCG, the “PBM E-score” value is reported as -0.141.
For ATACACCG, the “PBM E-score” value was 0.184.
For AACCCGCG, the “PBM E-score” value was -0.0635.
For AATACAAG, the “PBM E-score” value was 0.346 (active).
AGTTTCCA was tested, and the “PBM E-score” value was 0.0163.
In the case of AGGAACAT, the “PBM E-score” value is reported as 0.339 (active).
For ACGTGTCA, the “PBM E-score” value was ≥ 0.374 (active).
For AAACATGT, the “PBM E-score” value was 0.443 (active).
With GTTAAAGA the “PBM E-score” value was 0.0986.
In the case of ATTCGGAA, the “PBM E-score” value is reported as 0.0171.
In the case of CTGACAAA, the “PBM E-score” value is reported as 0.132.
With AGGAGGAG the “PBM E-score” value was -0.188.
With AGGGTATC the “PBM E-score” value was -0.045.
In the case of ACGACATC, the “PBM E-score” value is reported as 0.26.
In the case of ACGACATG, the “PBM E-score” value is reported as ≥ 0.416 (active).
In the case of AGTGTAAA, the “PBM E-score” value is reported as 0.13.
CCGGACGG was tested, and the “PBM E-score” value was -0.297.
With CTAACGGA the “PBM E-score” value was -0.0298.
In the case of ATGTATGG, the “PBM E-score” value is reported as 0.157.
GTTACATA was tested, and the “PBM E-score” value was 0.365 (active).
ACTACAAT was tested, and the “PBM E-score” value was 0.19.
TAACATAA was tested, and the “PBM E-score” value was 0.327 (active).
With ATGTACAC the “PBM E-score” value was 0.441 (active).
In the case of GAACACTA, the “PBM E-score” value is reported as 0.103.
CTATGTGC was tested, and the “PBM E-score” value was 0.0747.
For ACCAGCTG, the “PBM E-score” value was -0.0781.
ACCAATCC was tested, and the “PBM E-score” value was -0.0418.
With AGCTCAAT the “PBM E-score” value was -0.0704.
With ACTTTCCT the “PBM E-score” value was -0.143.
With GTTTAGAA the “PBM E-score” value was 0.121.
In the case of AGGTTCAC, the “PBM E-score” value is reported as -0.0392.
With ACTACCAA the “PBM E-score” value was 0.167.
With CATGTTTC the “PBM E-score” value was 0.355 (active).
With CTATTTAA the “PBM E-score” value was -0.0109.
With CCGGACAG the “PBM E-score” value was 0.0176.
In the case of GCGTACAC, the “PBM E-score” value is reported as 0.217.
GGTAAACA was tested, and the “PBM E-score” value was 0.213.
For ATCGTACA, the “PBM E-score” value was 0.349 (active).
For ACAAACAG, the “PBM E-score” value was 0.258.
In the case of AACCCGCA, the “PBM E-score” value is reported as -0.135.
TTACAAAA was tested, and the “PBM E-score” value was 0.203.
With AGCATGCC the “PBM E-score” value was -0.0456.
AGTACAAA was tested, and the “PBM E-score” value was 0.26.
With CATTCATA the “PBM E-score” value was 0.179.
In the case of TAATTAAA, the “PBM E-score” value is reported as 0.191.
GCCGTGAA was tested, and the “PBM E-score” value was -0.0891.
For AGACTGTG, the “PBM E-score” value was 0.0481.
In the case of GTCGTGTA, the “PBM E-score” value is reported as 0.386 (active).
AAGCTGTG was tested, and the “PBM E-score” value was 0.00524.
For GCTAACAA, the “PBM E-score” value was 0.192.
With GCATGGCA the “PBM E-score” value was -0.0563.
With AACACGGA the “PBM E-score” value was 0.31.
GACATACC was tested, and the “PBM E-score” value was 0.169.
ATAGACAT was tested, and the “PBM E-score” value was 0.321 (active).
CCGTGTGA was tested, and the “PBM E-score” value was 0.0813.
For ATGTACGA, the “PBM E-score” value was 0.395 (active).
GGATCTCA was tested, and the “PBM E-score” value was -0.137.
In the case of AAGTAATT, the “PBM E-score” value is reported as 0.18.
With GTAACAGA the “PBM E-score” value was 0.211.
With ATAGTACA the “PBM E-score” value was 0.343 (active).
CTGTGTAA was tested, and the “PBM E-score” value was 0.294.
For AAACACTT, the “PBM E-score” value was 0.153.
In the case of AGGTTACG, the “PBM E-score” value is reported as -0.0221.
For CAACTCAC, the “PBM E-score” value was 0.0566.
For AAGTCACA, the “PBM E-score” value was 0.0474.
For ACTAGCCA, the “PBM E-score” value was 0.0322.
In the case of AACCTTAA, the “PBM E-score” value is reported as -0.0003.
For GGTATACA, the “PBM E-score” value was 0.183.
CGTACTGC was tested, and the “PBM E-score” value was -0.0592.
With CAAACACG the “PBM E-score” value was 0.315 (active).
With GTTACAAA the “PBM E-score” value was 0.285.
ATATGTCG was tested, and the “PBM E-score” value was 0.302.
ACATACGT was tested, and the “PBM E-score” value was 0.206.
For ACCATGGT, the “PBM E-score” value was 0.127.
In the case of CCATGTGC, the “PBM E-score” value is reported as -0.0035.
CCATGTCA was tested, and the “PBM E-score” value was 0.398 (active).
With AAAGTCGT the “PBM E-score” value was 0.0643.
With ATCAAAAT the “PBM E-score” value was 0.131.
CATTGACA was tested, and the “PBM E-score” value was 0.217.
GACGGCTA was tested, and the “PBM E-score” value was -0.167.
In the case of GACTTACA, the “PBM E-score” value is reported as 0.246.
In the case of AGAACATC, the “PBM E-score” value is reported as 0.235.
With GACTTGCA the “PBM E-score” value was 0.0909.
GTTAAGGA was tested, and the “PBM E-score” value was 0.00704.
ATCCCATC was tested, and the “PBM E-score” value was -0.00982.
For AACAACGT, the “PBM E-score” value was 0.252.
For ACCAAGTA, the “PBM E-score” value was 0.0922.
In the case of ACGGATCG, the “PBM E-score” value is reported as 0.00507.
For CTTATTAC, the “PBM E-score” value was 0.0885.
For CCTGTAAG, the “PBM E-score” value was 0.127.
ATTTGTAA was tested, and the “PBM E-score” value was 0.277.
With GAAACCCA the “PBM E-score” value was 0.0044.
In the case of AATATGTC, the “PBM E-score” value is reported as 0.297.
In the case of GAGAGCTC, the “PBM E-score” value is reported as -0.215.
CCATGATA was tested, and the “PBM E-score” value was 0.0656.
In the case of AATACACT, the “PBM E-score” value is reported as 0.192.
For TATTAACA, the “PBM E-score” value was 0.312 (active).
ACCGTGGA was tested, and the “PBM E-score” value was -0.107.
ACTATTTG was tested, and the “PBM E-score” value was 0.153.
CGTCGTCA was tested, and the “PBM E-score” value was -0.0203.
In the case of ACGTAATC, the “PBM E-score” value is reported as 0.155.
